High-throughput results as filed in PubChem BioAssay.
This is a sample that favours compounds with a hit; in the whole collection about 0.9% have one here.
Sa ugtP lethal: compounds lethal to S. aureus RN4220 ugtP deletion mutant; OD600 growth, 16 h; growth inhibition, % (test concentration not listed); 330,000 tested, 0.54% active; AID 1259309; in the data active = growth inhibition above about 68%
Mtb BioA inh: BioA (M. tuberculosis) enzyme inhibition. AID 602481. purified M. tuberculosis BioA enzyme, plate reader. inhibition, % at 9.99 µM. 360,000 tested, 0.096% active; in the data active = inhibition above about 40%
Mtb betalactam: beta-lactam sensitization of Mtb H37Rv. 330,000 tested, 0.27% active. inhibition, % at 25 µM. M. tuberculosis H37Rv growth with meropenem, percent inhibition; call rule not given here;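 also: growth measured after seven days incubation then overnight dye step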
Sa RN4220 lethal: kills Staphylococcus aureus RN4220; S. aureus RN4220 growth, OD600, 16 h; inhibition, % (concentration not given with the values); 330,000 tested, 0.33% active; AID 1259311; in the data active = inhibition above about 85%
PfHsp40 rescue: restores yeast growth despite PfHsp40 toxicity; S. cerevisiae expressing PfHsp40, growth rescue, ATP luminescence; 340,000 tested, 0.68% active; growth rescue, % at 12.5 µM; in the data active = growth rescue above about 28%, passing the limit was not always enough;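 also: yeast W303a lacking pdr1 and pdr3 grown in galactose medium; growth measured after three days at 30 °C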
A number is an active result.

Results for CCN1/C(=C/c2cccc[n+]2C)Sc2ccc(OC)cc21 ?
Mtb BioA inh: inactive; Mtb betalactam: inactive; PfHsp40 rescue: inactive

Results for COc1ccc(-c2cc3nc(-c4ccccc4)cc(N4CCN(C(C)=O)CC4)n3n2)cc1 ?
Mtb BioA inh: inactive

How did CC1CN(C(C)CO)C(=O)c2cccc(NC(=O)NC3CCCCC3)c2OC1CN(C)C(=O)Nc1ccccc1 (stereo not given) do in these assays?
Sa ugtP lethal: inactive; Sa RN4220 lethal: inactive

What do the screens show for `Cc1ccc(C(=O)CC(=O)c2cc(Cl)ccc2O)cc1`?
Sa ugtP lethal: 99.4; Mtb BioA inh: inactive; Mtb betalactam: inactive; Sa RN4220 lethal: 99.7; PfHsp40 rescue: inactive

What do the screens show for `O=C(NN=CC=Cc1ccccc1)c1cc2c(ccc3ccccc32)o1`?
Sa ugtP lethal: inactive; Sa RN4220 lethal: inactive

How did O=C(Nc1ccc(Cl)c(Cl)c1)C1=Cc2ccccc2OC1 do in these assays?
Sa ugtP lethal: 98; Mtb BioA inh: inactive; Mtb betalactam: inactive; Sa RN4220 lethal: 86; PfHsp40 rescue: inactive

How did C(=N\Nc1nc(N2CCOCC2)nc(N2CCOCC2)n1)/c1ccco1 do in these assays?
Mtb betalactam: inactive

What do the screens show for `CC(=O)Oc1ccccc1C(=O)C=Cc1cccc([N+](=O)[O-])c1`?
Sa ugtP lethal: inactive; Mtb BioA inh: inactive; Sa RN4220 lethal: inactive; PfHsp40 rescue: 128

How did O=[N+]([O-])c1cc(C(F)(F)F)ccc1N1CCC(O)CC1 do in these assays?
Sa ugtP lethal: inactive; Mtb betalactam: inactive; Sa RN4220 lethal: inactive; PfHsp40 rescue: inactive

How did CCC(C)C(N)c1cn(C(CCC(=O)O)C(=O)N2CCNCC2)nn1 (stereo not given) do in these assays?
Sa ugtP lethal: inactive; Sa RN4220 lethal: inactive

How did Cc1cc2c(cn1)C(CCC#N)(CCC#N)c1ccccc1-2 do in these assays?
Sa ugtP lethal: inactive; Mtb BioA inh: inactive; Mtb betalactam: inactive; Sa RN4220 lethal: inactive; PfHsp40 rescue: 54.4

Results for O=c1c(Cl)c(O)c2cccc3c4ccccc4n1c23 ?
Sa ugtP lethal: inactive; Mtb betalactam: inactive; Sa RN4220 lethal: inactive; PfHsp40 rescue: inactive

What do the screens show for `O=C(COc1ccc([N+](=O)[O-])cc1)Nc1nc(-c2ccccn2)cs1`?
Sa ugtP lethal: inactive; Mtb BioA inh: inactive; Mtb betalactam: inactive; Sa RN4220 lethal: inactive; PfHsp40 rescue: 271

What do the screens show for `Nc1ccc(-c2cc(-c3ccc(N)cc3)nc(-c3ccccc3)n2)cc1`?
Sa ugtP lethal: inactive; Mtb BioA inh: inactive; Mtb betalactam: inactive; Sa RN4220 lethal: inactive; PfHsp40 rescue: inactive

Results for Cc1cccc(Nc2nc(N)c([N+](=O)[O-])c(N3CC(C)OC(C)C3)n2)c1 (stereo not given) ?
Sa ugtP lethal: inactive; Mtb BioA inh: inactive; Mtb betalactam: inactive; Sa RN4220 lethal: inactive; PfHsp40 rescue: inactive

Results for CCC(C)C1CNC(=S)N1CCc1cccc2ccccc12 (stereo not given) ?
Sa ugtP lethal: inactive; Sa RN4220 lethal: inactive

How did CN1C(=O)C2C(C=Cc3ccccc3)N3C(=O)CN(Cc4ccccn4)C(=O)[C@@]3(C)C2C1=O (stereo not given in full) do in these assays?
Sa ugtP lethal: inactive; Sa RN4220 lethal: inactive

Results for O=C(CCCNC(=O)c1ccc(Cl)cc1)OCc1cccc(Br)c1 ?
Sa ugtP lethal: inactive; Mtb betalactam: inactive; Sa RN4220 lethal: inactive; PfHsp40 rescue: 277

What do the screens show for `CCN1C(=O)C2C(c3ccc(-c4ccc(Cl)c(Cl)c4)c(OC)c3)N3CCCC[C@@]3(C(=O)OC)C2C1=O` (stereo not given in full)?
Sa ugtP lethal: inactive; Sa RN4220 lethal: inactive

How did Cc1cccc(NC(=O)CCC(=O)NN=Cc2cc([N+](=O)[O-])ccc2O)c1 do in these assays?
Sa ugtP lethal: 84; Sa RN4220 lethal: 94

How did O=C1C=C(c2cccc(CO)c2)CC(c2ccc(F)cc2)C1 (stereo not given) do in these assays?
Sa ugtP lethal: inactive; Sa RN4220 lethal: inactive

Results for O=C(CNC(=O)c1ccccc1)OCc1cccc(Br)c1 ?
Sa ugtP lethal: inactive; Mtb betalactam: inactive; Sa RN4220 lethal: inactive; PfHsp40 rescue: inactive

Results for COC(=O)C1=C(c2ccc(F)cc2OCc2ccccc2)CC2CCC1N2C(=O)NCc1ccc2[nH]ccc2c1 (stereo not given) ?
Sa ugtP lethal: inactive; Sa RN4220 lethal: inactive

Results for CC1CC[C@]2(C(=O)O)CC[C@]3(C)C(=CCC4[C@@]5(C)CCC(O)C(C)(C)C5CC[C@]43C)C2C1C (stereo not given in full) ?
Sa ugtP lethal: 99.7; Sa RN4220 lethal: 100.4

What do the screens show for `O=C(N/N=C/c1c(O)n(-c2ccc(Cl)cn2)c(=O)c2ccccc12)c1ccncc1`?
Sa ugtP lethal: inactive; Mtb BioA inh: inactive; Mtb betalactam: inactive; Sa RN4220 lethal: inactive; PfHsp40 rescue: 29

How did Oc1c(Br)cc(Br)cc1/C=N/NC(=S)N[C@H]1CC2C=CC1C2 (stereo not given in full) do in these assays?
Mtb BioA inh: inactive; Mtb betalactam: inactive; PfHsp40 rescue: 78

Results for CC1OC(OC2C(OC3C[C@]4(C)C(CC(O)C5C([C@]6(C)CCC(C(C)(C)O)O6)CC[C@]54C)[C@@]4(C)CCC(O)C(C)(C)C34)OC(CO)C(O)C2O)C(O)C(O)C1O (stereo not given in full) ?
Sa ugtP lethal: inactive; Sa RN4220 lethal: inactive

What do the screens show for `O=C1c2oc3ccccc3c(=O)c2C(c2cccs2)N1CCCN1CCOCC1` (stereo not given)?
Sa ugtP lethal: inactive; Mtb BioA inh: inactive; Mtb betalactam: inactive; Sa RN4220 lethal: inactive; PfHsp40 rescue: inactive

Results for O=C(CSc1nc2ccccc2s1)N/N=C/c1cc([N+](=O)[O-])ccc1O ?
Mtb betalactam: inactive; PfHsp40 rescue: 190

How did Oc1c(Br)cc(Br)cc1CNc1ccc(F)cc1 do in these assays?
Sa ugtP lethal: inactive; Mtb betalactam: inactive; Sa RN4220 lethal: inactive; PfHsp40 rescue: 187

What do the screens show for `CCN1/C(=C/c2cc[n+](C)cc2)C=Cc2cc(C)ccc21`?
Sa ugtP lethal: 100; Mtb betalactam: inactive; Sa RN4220 lethal: inactive; PfHsp40 rescue: inactive

What do the screens show for `COc1ccc2c(c1)S/C(=C\C(=O)c1ccncc1)N2C`?
Mtb BioA inh: inactive; Mtb betalactam: inactive; PfHsp40 rescue: 174

What do the screens show for `CC(C)(C)C(=O)NC(=S)NNC(=O)c1ccncc1`?
Sa ugtP lethal: inactive; Mtb BioA inh: inactive; Mtb betalactam: inactive; Sa RN4220 lethal: inactive; PfHsp40 rescue: inactive

How did Cc1cc(NC(=O)C(=O)NCCN2CCN(C(=O)c3cccs3)CC2)ccc1Br do in these assays?
Sa ugtP lethal: inactive; Mtb BioA inh: inactive; Mtb betalactam: inactive; Sa RN4220 lethal: inactive; PfHsp40 rescue: inactive

What do the screens show for `COc1ccc(-c2cc3nc(-c4ccccc4)cc(N4CCCC(O)C4)n3n2)cc1` (stereo not given)?
Sa ugtP lethal: inactive; Mtb betalactam: inactive; Sa RN4220 lethal: inactive; PfHsp40 rescue: 66

What do the screens show for `O/N=C/c1ccccc1OCc1ccc(Cl)cc1`?
Mtb BioA inh: inactive; Mtb betalactam: inactive; PfHsp40 rescue: 237
